Results from paper PMC11006913.
Residue numbers refer to the chain shown, from its start.

Key:
Experiment in all cases: PBM; 200 nM protein, PBS
Conditions in all cases: dsDNA, one strand shown
NKX2-4 [1] = molecular target: T1, NKX2-4 (Homo sapiens, UniProt Q9H2Z4 175-261, P217L)
T1 sequence: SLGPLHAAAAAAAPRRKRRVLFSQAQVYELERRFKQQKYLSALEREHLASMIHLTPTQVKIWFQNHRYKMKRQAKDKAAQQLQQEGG

HOXA4 [2] = molecular target: HOXA4 (Homo sapiens, UniProt Q00056 201-287, W262R)
NKX2-4 [3] = molecular target: T2, NKX2-4 (Homo sapiens, UniProt Q9H2Z4 175-261, T231S)
T2 sequence: T1 sequence with L43P, T57S

NKX2-4 [4] = molecular target: T3, NKX2-4 (Homo sapiens, UniProt Q9H2Z4 175-261)
T3 sequence: T1 sequence with L43P

HOXA4 [5] = molecular target: HOXA4 (Homo sapiens, UniProt Q00056 201-287, R217L)
HOXA4 (Homo sapiens, UniProt Q00056 201-287, R217L), sequence (Q00056 201-287 R217L): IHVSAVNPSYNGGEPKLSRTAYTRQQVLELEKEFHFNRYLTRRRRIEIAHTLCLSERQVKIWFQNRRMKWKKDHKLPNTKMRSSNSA

HOXA4 [6] = molecular target: HOXA4 (Homo sapiens, UniProt Q00056 201-287)
HOXA4 (Homo sapiens, UniProt Q00056 201-287), sequence (Q00056 201-287): as the sequence (Q00056 201-287 R217L) above, with L17R counted along it

NKX2-4 [7] = molecular target: T4, NKX2-4 (Homo sapiens, UniProt Q9H2Z4 175-261, R246Q)
T4 sequence: T1 sequence with L43P, R72Q

HOXA4 [8] = molecular target: HOXA4 (Homo sapiens, UniProt Q00056 201-287, W262F)
HOXA4 (Homo sapiens, UniProt Q00056 201-287, W262F), sequence (Q00056 201-287 W262F): as the sequence (Q00056 201-287 R217L) above, with L17R, W62F counted along it

CRX [9] = molecular target: CRX (Homo sapiens, UniProt O43186 26-111)
CRX (Homo sapiens, UniProt O43186 26-111), sequence (O43186 26-111): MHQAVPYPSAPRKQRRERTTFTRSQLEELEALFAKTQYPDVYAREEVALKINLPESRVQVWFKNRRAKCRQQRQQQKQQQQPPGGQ

CRX [10] = molecular target: CRX (Homo sapiens, UniProt O43186 26-111, E42D)
CRX (Homo sapiens, UniProt O43186 26-111, E42D), sequence (O43186 26-111 E42D): as the sequence (O43186 26-111) above, with E17D counted along it

CRX [11] = molecular target: CRX (Homo sapiens, UniProt O43186 26-111, R41L)
CRX (Homo sapiens, UniProt O43186 26-111, R41L), sequence (O43186 26-111 R41L): as the sequence (O43186 26-111) above, with R16L counted along it

HOXC9 [12] = molecular target: HOXC9 (Homo sapiens, UniProt P31274 178-260, K195R)
HOXC9 (Homo sapiens, UniProt P31274 178-260, K195R), sequence (P31274 178-260 K195R): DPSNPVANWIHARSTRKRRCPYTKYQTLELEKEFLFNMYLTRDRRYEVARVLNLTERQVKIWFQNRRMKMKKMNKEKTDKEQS

NKX2-6 = molecular target: T5, NKX2-6 (Homo sapiens, UniProt A6NCS4 118-204, R150C)
T5 sequence: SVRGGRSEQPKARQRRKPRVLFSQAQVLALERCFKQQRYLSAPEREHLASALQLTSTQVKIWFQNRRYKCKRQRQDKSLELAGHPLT

HOXC9 [13] = molecular target: HOXC9 (Homo sapiens, UniProt P31274 178-260)
HOXC9 (Homo sapiens, UniProt P31274 178-260), sequence (P31274 178-260): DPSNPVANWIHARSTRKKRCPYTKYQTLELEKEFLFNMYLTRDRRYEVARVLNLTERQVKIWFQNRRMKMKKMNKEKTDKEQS

ALX1 [14] = molecular target: ALX1 (Homo sapiens, UniProt Q15699 118-204, L144V)
ALX1 (Homo sapiens, UniProt Q15699 118-204, L144V), sequence (Q15699 118-204 L144V): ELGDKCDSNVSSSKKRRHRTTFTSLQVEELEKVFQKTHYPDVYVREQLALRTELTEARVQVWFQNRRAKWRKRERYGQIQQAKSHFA

HOXC9 [15] = molecular target: HOXC9 (Homo sapiens, UniProt P31274 178-260, R193K)
HOXC9 (Homo sapiens, UniProt P31274 178-260, R193K), sequence (P31274 178-260 R193K): as the sequence (P31274 178-260) above, with R16K counted along it

ALX1 [16] = molecular target: ALX1 (Homo sapiens, UniProt Q15699 118-204, L144R)
ALX1 (Homo sapiens, UniProt Q15699 118-204, L144R), sequence (Q15699 118-204 L144R): as the sequence (Q15699 118-204 L144V) above, with V27R counted along it

HOXC9 [17] = molecular target: HOXC9 (Homo sapiens, UniProt P31274 178-260, R222W)
HOXC9 (Homo sapiens, UniProt P31274 178-260, R222W), sequence (P31274 178-260 R222W): as the sequence (P31274 178-260) above, with R45W counted along it

ALX1 [18] = molecular target: ALX1 (Homo sapiens, UniProt Q15699 118-204)
ALX1 (Homo sapiens, UniProt Q15699 118-204), sequence (Q15699 118-204): as the sequence (Q15699 118-204 L144V) above, with V27L counted along it

PITX2 = PITX2 (Homo sapiens, UniProt Q99697 72-157)
HOXB9 [19] = molecular target: HOXB9 (Homo sapiens, UniProt P17482 171-250, T197M)
HOXB9 (Homo sapiens, UniProt P17482 171-250, T197M), sequence (P17482 171-250 T197M): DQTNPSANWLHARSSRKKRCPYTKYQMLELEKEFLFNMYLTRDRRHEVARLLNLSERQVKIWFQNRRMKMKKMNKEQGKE

HOXB9 [20] = molecular target: HOXB9 (Homo sapiens, UniProt P17482 171-250)
HOXB9 (Homo sapiens, UniProt P17482 171-250), sequence (P17482 171-250): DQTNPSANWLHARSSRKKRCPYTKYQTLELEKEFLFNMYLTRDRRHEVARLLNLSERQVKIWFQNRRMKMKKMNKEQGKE

HOXB9 [21] = molecular target: HOXB9 (Homo sapiens, UniProt P17482 171-250, R186Q)
HOXB9 (Homo sapiens, UniProt P17482 171-250, R186Q), sequence (P17482 171-250 R186Q): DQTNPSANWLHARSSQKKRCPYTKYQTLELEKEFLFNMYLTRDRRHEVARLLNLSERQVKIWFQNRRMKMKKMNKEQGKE

SIX6 [22] = molecular target: T6, SIX6 (Homo sapiens, UniProt O95475 114-200, L167I)
T6 sequence: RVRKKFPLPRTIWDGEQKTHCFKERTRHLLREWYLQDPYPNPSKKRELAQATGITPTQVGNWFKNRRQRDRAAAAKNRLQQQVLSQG

SIX6 [23] = molecular target: T7, SIX6 (Homo sapiens, UniProt O95475 114-200, L143V)
T7 sequence: T6 sequence with L30V, I54L

SIX6 [24] = molecular target: T8, SIX6 (Homo sapiens, UniProt O95475 114-200, H141N)
T8 sequence: T6 sequence with H28N, I54L

SIX6 [25] = molecular target: T9, SIX6 (Homo sapiens, UniProt O95475 114-200, T165P)
T9 sequence: T6 sequence with T52P, I54L

SIX6 [26] = molecular target: T10, SIX6 (Homo sapiens, UniProt O95475 114-200, L167M)
T10 sequence: T6 sequence with I54M

SIX6 [27] = molecular target: T11, SIX6 (Homo sapiens, UniProt O95475 114-200, L143M)
T11 sequence: T6 sequence with L30M, I54L

SIX6 [28] = molecular target: T12, SIX6 (Homo sapiens, UniProt O95475 114-200, L143I)
T12 sequence: T6 sequence with L30I, I54L

SIX6 [29] = molecular target: T13, SIX6 (Homo sapiens, UniProt O95475 114-200, T165G)
T13 sequence: T6 sequence with T52G, I54L

SIX6 [30] = molecular target: T14, SIX6 (Homo sapiens, UniProt O95475 114-200, T139Q)
T14 sequence: T6 sequence with T26Q, I54L

SIX6 [31] = molecular target: T15, SIX6 (Homo sapiens, UniProt O95475 114-200, T165A)
T15 sequence: T6 sequence with T52A, I54L

SIX6 [32] = molecular target: T16, SIX6 (Homo sapiens, UniProt O95475 114-200, L167V)
T16 sequence: T6 sequence with I54V

SIX6 [33] = molecular target: T17, SIX6 (Homo sapiens, UniProt O95475 114-200)
T17 sequence: T6 sequence with I54L

SIX6 [34] = molecular target: T18, SIX6 (Homo sapiens, UniProt O95475 114-200, T165I)
T18 sequence: T6 sequence with T52I, I54L

HOXA4 (Homo sapiens, UniProt Q00056 201-287, W262R), sequence (Q00056 201-287 W262R): as the sequence (Q00056 201-287 R217L) above, with L17R, W62R counted along it

## CAGTCCCG
NKX2-4 [1]
  binding signal: 9.58 upbm affinity estimate (log intensity, higher = more binding, comparable within an allelic series)
HOXA4 [2]
  binding signal: 9.96 upbm affinity estimate (log intensity, higher = more binding, comparable within an allelic series)
NKX2-4 [3]
  binding signal: 9.49 upbm affinity estimate (log intensity, higher = more binding, comparable within an allelic series)
NKX2-4 [4]
  binding signal: 9.67 upbm affinity estimate (log intensity, higher = more binding, comparable within an allelic series)
HOXA4 [5]
  binding signal: 9.95 upbm affinity estimate (log intensity, higher = more binding, comparable within an allelic series)
HOXA4 [6]
  binding signal: 9.91 upbm affinity estimate (log intensity, higher = more binding, comparable within an allelic series)
NKX2-4 [7]
  binding signal: 9.57 upbm affinity estimate (log intensity, higher = more binding, comparable within an allelic series)
HOXA4 [8]
  binding signal: 10 upbm affinity estimate (log intensity, higher = more binding, comparable within an allelic series)

## GCCAATCC
CRX [9]
  binding signal: 10.4 upbm affinity estimate (log intensity, higher = more binding, comparable within an allelic series)
CRX [10]
  binding signal: 10.3 upbm affinity estimate (log intensity, higher = more binding, comparable within an allelic series)
CRX [11]
  binding signal: 10.1 upbm affinity estimate (log intensity, higher = more binding, comparable within an allelic series)

## CACTAATC
CRX [9]
  binding signal: 12.8 upbm affinity estimate (log intensity, higher = more binding, comparable within an allelic series)
CRX [10]
  binding signal: 12.6 upbm affinity estimate (log intensity, higher = more binding, comparable within an allelic series)
CRX [11]
  binding signal: 12 upbm affinity estimate (log intensity, higher = more binding, comparable within an allelic series)

## GCTGCCGA
NKX2-4 [1]
  binding signal: 9.14 upbm affinity estimate (log intensity, higher = more binding, comparable within an allelic series)
HOXC9 [12]
  binding signal: 9.65 upbm affinity estimate (log intensity, higher = more binding, comparable within an allelic series)
NKX2-4 [3]
  binding signal: 9.11 upbm affinity estimate (log intensity, higher = more binding, comparable within an allelic series)
NKX2-4 [4]
  binding signal: 9.11 upbm affinity estimate (log intensity, higher = more binding, comparable within an allelic series)
NKX2-6
  binding signal: 9.17 upbm affinity estimate (log intensity, higher = more binding, comparable within an allelic series)
HOXC9 [13]
  binding signal: 9.69 upbm affinity estimate (log intensity, higher = more binding, comparable within an allelic series)
ALX1 [14]
  binding signal: 6.5 upbm affinity estimate (log intensity, higher = more binding, comparable within an allelic series)
HOXC9 [15]
  binding signal: 9.57 upbm affinity estimate (log intensity, higher = more binding, comparable within an allelic series)
ALX1 [16]
  binding signal: 6.4 upbm affinity estimate (log intensity, higher = more binding, comparable within an allelic series)
NKX2-4 [7]
  binding signal: 9.29 upbm affinity estimate (log intensity, higher = more binding, comparable within an allelic series)
HOXC9 [17]
  binding signal: 9.8 upbm affinity estimate (log intensity, higher = more binding, comparable within an allelic series)
ALX1 [18]
  binding signal: 6.43 upbm affinity estimate (log intensity, higher = more binding, comparable within an allelic series)

## ATAACCCC
CRX [9]
  binding signal: 10.6 upbm affinity estimate (log intensity, higher = more binding, comparable within an allelic series)
CRX [10]
  binding signal: 10.4 upbm affinity estimate (log intensity, higher = more binding, comparable within an allelic series)
CRX [11]
  binding signal: 10.2 upbm affinity estimate (log intensity, higher = more binding, comparable within an allelic series)

## GTAGCAAC
CRX [9]
  binding signal: 8.55 upbm affinity estimate (log intensity, higher = more binding, comparable within an allelic series)
CRX [10]
  binding signal: 8.49 upbm affinity estimate (log intensity, higher = more binding, comparable within an allelic series)
CRX [11]
  binding signal: 8.42 upbm affinity estimate (log intensity, higher = more binding, comparable within an allelic series)

## CGCCCCTC
CRX [9]
  binding signal: 8.34 upbm affinity estimate (log intensity, higher = more binding, comparable within an allelic series)
CRX [10]
  binding signal: 8.45 upbm affinity estimate (log intensity, higher = more binding, comparable within an allelic series)
CRX [11]
  binding signal: 8.42 upbm affinity estimate (log intensity, higher = more binding, comparable within an allelic series)

## GTAATCCA
CRX [9]
  binding signal: 12.9 upbm affinity estimate (log intensity, higher = more binding, comparable within an allelic series)
PITX2
  binding signal: 12.9 upbm affinity estimate (log intensity, higher = more binding, comparable within an allelic series)
CRX [11]
  binding signal: 12.7 upbm affinity estimate (log intensity, higher = more binding, comparable within an allelic series)

## CAACCTGC
CRX [9]
  binding signal: 8.42 upbm affinity estimate (log intensity, higher = more binding, comparable within an allelic series)
CRX [10]
  binding signal: 8.42 upbm affinity estimate (log intensity, higher = more binding, comparable within an allelic series)
CRX [11]
  binding signal: 8.35 upbm affinity estimate (log intensity, higher = more binding, comparable within an allelic series)

## GAACGCCC
CRX [9]
  binding signal: 8.05 upbm affinity estimate (log intensity, higher = more binding, comparable within an allelic series)
CRX [10]
  binding signal: 8.12 upbm affinity estimate (log intensity, higher = more binding, comparable within an allelic series)
CRX [11]
  binding signal: 8.13 upbm affinity estimate (log intensity, higher = more binding, comparable within an allelic series)

## CTGGGGGC
NKX2-4 [1]
  binding signal: 9.39 upbm affinity estimate (log intensity, higher = more binding, comparable within an allelic series)
HOXB9 [19]
  binding signal: 8.38 upbm affinity estimate (log intensity, higher = more binding, comparable within an allelic series)
NKX2-4 [3]
  binding signal: 9.45 upbm affinity estimate (log intensity, higher = more binding, comparable within an allelic series)
NKX2-4 [4]
  binding signal: 9.5 upbm affinity estimate (log intensity, higher = more binding, comparable within an allelic series)
HOXB9 [20]
  binding signal: 8.3 upbm affinity estimate (log intensity, higher = more binding, comparable within an allelic series)
NKX2-4 [7]
  binding signal: 9.37 upbm affinity estimate (log intensity, higher = more binding, comparable within an allelic series)
HOXB9 [21]
  binding signal: 8.44 upbm affinity estimate (log intensity, higher = more binding, comparable within an allelic series)

## CCCTGCGC
NKX2-4 [1]
  binding signal: 9.21 upbm affinity estimate (log intensity, higher = more binding, comparable within an allelic series)
SIX6 [22]
  binding signal: 8.93 upbm affinity estimate (log intensity, higher = more binding, comparable within an allelic series)
SIX6 [23]
  binding signal: 8.85 upbm affinity estimate (log intensity, higher = more binding, comparable within an allelic series)
NKX2-4 [3]
  binding signal: 9.11 upbm affinity estimate (log intensity, higher = more binding, comparable within an allelic series)
SIX6 [24]
  binding signal: 8.92 upbm affinity estimate (log intensity, higher = more binding, comparable within an allelic series)
SIX6 [25]
  binding signal: 8.96 upbm affinity estimate (log intensity, higher = more binding, comparable within an allelic series)
SIX6 [26]
  binding signal: 8.94 upbm affinity estimate (log intensity, higher = more binding, comparable within an allelic series)
NKX2-4 [4]
  binding signal: 9.27 upbm affinity estimate (log intensity, higher = more binding, comparable within an allelic series)
SIX6 [27]
  binding signal: 8.96 upbm affinity estimate (log intensity, higher = more binding, comparable within an allelic series)
SIX6 [28]
  binding signal: 8.9 upbm affinity estimate (log intensity, higher = more binding, comparable within an allelic series)
SIX6 [29]
  binding signal: 8.89 upbm affinity estimate (log intensity, higher = more binding, comparable within an allelic series)
SIX6 [30]
  binding signal: 8.98 upbm affinity estimate (log intensity, higher = more binding, comparable within an allelic series)
SIX6 [31]
  binding signal: 8.88 upbm affinity estimate (log intensity, higher = more binding, comparable within an allelic series)
SIX6 [32]
  binding signal: 9 upbm affinity estimate (log intensity, higher = more binding, comparable within an allelic series)
NKX2-4 [7]
  binding signal: 9.27 upbm affinity estimate (log intensity, higher = more binding, comparable within an allelic series)
SIX6 [33]
  binding signal: 8.86 upbm affinity estimate (log intensity, higher = more binding, comparable within an allelic series)
SIX6 [34]
  binding signal: 8.88 upbm affinity estimate (log intensity, higher = more binding, comparable within an allelic series)

## GGGCTTAA
CRX [9]
  binding signal: 12.7 upbm affinity estimate (log intensity, higher = more binding, comparable within an allelic series)
PITX2
  binding signal: 12.7 upbm affinity estimate (log intensity, higher = more binding, comparable within an allelic series)
CRX [11]
  binding signal: 12.1 upbm affinity estimate (log intensity, higher = more binding, comparable within an allelic series)
